Publication PMC7862700, “An all-to-all approach to the identification of sequence-specific readers for epigenetic DNA modifications on cytosine”

How the values were obtained:
Assay in all cases: DAPPL (digital affinity profiling via proximity ligation, sequencing); 10 mM Tris-HCl pH 7.5, 50 mM NaCl, 1 mM DTT, 4% glycerol, room temperature, 30 min; GST-TFs on glutathione beads, 16-mer random dsDNA library, 0.1% formaldehyde crosslink after washing; high values mean tight binding
FEV = target: T1, FEV (Homo sapiens, UniProt Q99581 1-238); settings: protein: recombinant; tags: N-terminal GST; dsDNA, one strand shown
T1 sequence: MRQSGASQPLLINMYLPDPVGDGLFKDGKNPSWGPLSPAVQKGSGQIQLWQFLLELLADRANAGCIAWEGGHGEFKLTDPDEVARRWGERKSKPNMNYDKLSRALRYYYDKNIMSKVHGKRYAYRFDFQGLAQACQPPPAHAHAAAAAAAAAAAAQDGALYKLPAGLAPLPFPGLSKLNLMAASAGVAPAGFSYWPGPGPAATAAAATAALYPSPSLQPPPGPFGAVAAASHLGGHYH
In short: (§1)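 Sequencing on an Illumina NextSeq500 followed washing, crosslinking with 0.1% formaldehyde, proximity ligation (BsaI/T4 ligase, 1 h, 37 °C) and PCR amplification of pools that had been incubated for 30 min at room temperature with 200 nmole of a random double-stranded 16-mer DNA library in Tris/NaCl/DTT/glycerol buffer. Each pool held DNA-barcoded human transcription factors, expressed in yeast as GST fusions and captured on glutathione beads, plus a tag-only sample. Binding signal is a hexamer's read frequency for a factor divided by its frequency in the tag-only sample.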

ETV5 = ETV5 (Homo sapiens, UniProt P41161 1-510); settings: protein: recombinant; tags: N-terminal GST; dsDNA, one strand shown
Sequence of ETV5 (P41161 whole entry): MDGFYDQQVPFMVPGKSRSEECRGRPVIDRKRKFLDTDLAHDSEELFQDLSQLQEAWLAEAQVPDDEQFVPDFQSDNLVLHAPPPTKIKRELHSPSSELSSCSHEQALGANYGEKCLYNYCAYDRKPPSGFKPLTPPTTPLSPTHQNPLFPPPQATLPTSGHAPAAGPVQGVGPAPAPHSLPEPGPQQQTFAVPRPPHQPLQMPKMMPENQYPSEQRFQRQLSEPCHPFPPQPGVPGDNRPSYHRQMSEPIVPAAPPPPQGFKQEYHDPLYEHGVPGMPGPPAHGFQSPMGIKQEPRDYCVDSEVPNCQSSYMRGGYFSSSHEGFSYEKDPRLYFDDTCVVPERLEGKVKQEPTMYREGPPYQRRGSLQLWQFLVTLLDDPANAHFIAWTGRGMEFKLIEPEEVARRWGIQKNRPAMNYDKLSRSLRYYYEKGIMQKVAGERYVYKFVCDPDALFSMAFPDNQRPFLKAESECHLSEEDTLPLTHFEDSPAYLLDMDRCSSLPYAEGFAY
In short: as §1

HSF1 = HSF1 (Homo sapiens, UniProt Q00613 1-529); settings: protein: recombinant; tags: N-terminal GST; chain copies: 3; dsDNA, one strand shown
Sequence of HSF1 (Q00613 whole entry): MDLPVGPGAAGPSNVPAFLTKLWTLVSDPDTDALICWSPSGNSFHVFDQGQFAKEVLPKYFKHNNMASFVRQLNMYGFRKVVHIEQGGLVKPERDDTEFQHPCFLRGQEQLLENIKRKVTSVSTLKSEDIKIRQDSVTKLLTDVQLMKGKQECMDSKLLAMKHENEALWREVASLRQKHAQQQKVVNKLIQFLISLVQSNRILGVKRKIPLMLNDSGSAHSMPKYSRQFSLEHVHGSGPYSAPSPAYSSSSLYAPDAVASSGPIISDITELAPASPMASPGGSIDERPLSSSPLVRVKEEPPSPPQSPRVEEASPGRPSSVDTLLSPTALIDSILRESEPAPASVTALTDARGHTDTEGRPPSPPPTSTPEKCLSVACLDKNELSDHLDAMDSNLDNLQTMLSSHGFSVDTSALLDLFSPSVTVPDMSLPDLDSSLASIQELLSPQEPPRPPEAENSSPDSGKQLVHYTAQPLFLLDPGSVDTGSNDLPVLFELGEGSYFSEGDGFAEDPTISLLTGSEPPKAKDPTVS
In short: as §1

SPIC = target: T2, SPIC (Homo sapiens, UniProt Q8N5J4 1-248); settings: protein: recombinant; tags: N-terminal GST; dsDNA, one strand shown
T2 sequence: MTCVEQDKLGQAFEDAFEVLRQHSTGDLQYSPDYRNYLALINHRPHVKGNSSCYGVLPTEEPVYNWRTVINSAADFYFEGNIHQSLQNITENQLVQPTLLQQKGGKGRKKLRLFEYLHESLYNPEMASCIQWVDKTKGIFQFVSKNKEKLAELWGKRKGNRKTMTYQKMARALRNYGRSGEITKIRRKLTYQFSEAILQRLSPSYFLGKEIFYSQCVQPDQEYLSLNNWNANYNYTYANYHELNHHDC
In short: as §1

ELF4 = ELF4 (Homo sapiens, UniProt Q99607 1-663); settings: protein: recombinant; tags: N-terminal GST; dsDNA, one strand shown
Sequence of ELF4 (Q99607 whole entry): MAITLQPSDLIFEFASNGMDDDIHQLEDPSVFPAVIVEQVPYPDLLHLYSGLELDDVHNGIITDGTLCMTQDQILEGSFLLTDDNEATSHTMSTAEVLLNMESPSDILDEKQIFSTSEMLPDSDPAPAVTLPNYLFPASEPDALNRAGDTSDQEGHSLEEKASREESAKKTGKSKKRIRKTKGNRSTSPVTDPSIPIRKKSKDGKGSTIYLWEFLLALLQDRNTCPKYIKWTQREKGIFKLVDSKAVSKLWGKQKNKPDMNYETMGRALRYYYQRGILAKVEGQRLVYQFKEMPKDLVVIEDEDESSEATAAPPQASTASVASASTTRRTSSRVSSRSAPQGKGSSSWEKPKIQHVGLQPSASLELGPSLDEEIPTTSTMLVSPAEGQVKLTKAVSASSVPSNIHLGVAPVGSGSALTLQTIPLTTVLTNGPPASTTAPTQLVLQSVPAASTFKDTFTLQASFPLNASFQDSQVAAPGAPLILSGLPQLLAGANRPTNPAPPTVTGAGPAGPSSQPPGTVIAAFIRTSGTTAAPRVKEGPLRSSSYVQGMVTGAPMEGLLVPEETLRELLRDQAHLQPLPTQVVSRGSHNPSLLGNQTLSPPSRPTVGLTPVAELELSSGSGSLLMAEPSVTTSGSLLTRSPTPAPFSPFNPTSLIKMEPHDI
In short: as §1

ELK4 = target: T3, ELK4 (Homo sapiens, UniProt P28324-2 1-405); settings: protein: recombinant; tags: N-terminal GST; dsDNA, one strand shown
T3 sequence: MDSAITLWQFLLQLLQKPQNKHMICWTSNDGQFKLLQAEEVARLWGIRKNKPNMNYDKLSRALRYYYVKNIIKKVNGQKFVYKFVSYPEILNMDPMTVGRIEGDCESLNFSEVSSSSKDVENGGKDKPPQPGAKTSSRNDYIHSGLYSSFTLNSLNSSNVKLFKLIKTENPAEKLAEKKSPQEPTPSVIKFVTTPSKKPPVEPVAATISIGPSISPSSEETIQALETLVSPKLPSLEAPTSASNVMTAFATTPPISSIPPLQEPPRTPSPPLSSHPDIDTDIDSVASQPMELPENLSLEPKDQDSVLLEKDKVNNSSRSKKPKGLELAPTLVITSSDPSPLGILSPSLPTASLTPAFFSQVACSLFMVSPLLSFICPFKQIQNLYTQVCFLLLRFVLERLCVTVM
In short: as §1

ETV2 = target: T4, ETV2 (Homo sapiens, UniProt O00321 1-342); settings: protein: recombinant; tags: N-terminal GST; dsDNA, one strand shown
T4 sequence: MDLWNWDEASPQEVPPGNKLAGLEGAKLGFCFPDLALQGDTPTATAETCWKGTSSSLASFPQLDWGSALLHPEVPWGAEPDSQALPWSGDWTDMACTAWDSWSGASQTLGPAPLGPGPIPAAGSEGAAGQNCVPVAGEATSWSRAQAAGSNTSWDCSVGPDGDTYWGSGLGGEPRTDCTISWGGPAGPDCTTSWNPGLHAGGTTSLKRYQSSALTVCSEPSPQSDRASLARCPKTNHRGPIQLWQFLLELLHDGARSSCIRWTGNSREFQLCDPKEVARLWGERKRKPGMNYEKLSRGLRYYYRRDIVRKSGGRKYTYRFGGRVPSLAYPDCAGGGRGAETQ
In short: as §1

ELF3 = target: T5, ELF3 (Homo sapiens, UniProt P78545 1-371); settings: protein: recombinant; tags: N-terminal GST; dsDNA, one strand shown
T5 sequence: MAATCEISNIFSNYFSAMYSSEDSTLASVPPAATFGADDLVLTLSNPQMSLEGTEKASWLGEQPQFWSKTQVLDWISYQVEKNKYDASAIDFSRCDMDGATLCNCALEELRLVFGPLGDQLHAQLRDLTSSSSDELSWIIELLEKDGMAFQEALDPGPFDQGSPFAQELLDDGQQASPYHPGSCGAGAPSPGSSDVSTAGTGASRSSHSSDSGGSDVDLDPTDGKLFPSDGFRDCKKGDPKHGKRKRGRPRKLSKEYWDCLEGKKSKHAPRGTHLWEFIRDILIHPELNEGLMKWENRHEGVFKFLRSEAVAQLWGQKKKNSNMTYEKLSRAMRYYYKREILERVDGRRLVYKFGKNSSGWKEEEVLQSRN
In short: as §1

CRX = CRX (Homo sapiens, UniProt O43186 1-299); settings: protein: recombinant; tags: N-terminal GST; dsDNA, one strand shown
Sequence of CRX (O43186 whole entry): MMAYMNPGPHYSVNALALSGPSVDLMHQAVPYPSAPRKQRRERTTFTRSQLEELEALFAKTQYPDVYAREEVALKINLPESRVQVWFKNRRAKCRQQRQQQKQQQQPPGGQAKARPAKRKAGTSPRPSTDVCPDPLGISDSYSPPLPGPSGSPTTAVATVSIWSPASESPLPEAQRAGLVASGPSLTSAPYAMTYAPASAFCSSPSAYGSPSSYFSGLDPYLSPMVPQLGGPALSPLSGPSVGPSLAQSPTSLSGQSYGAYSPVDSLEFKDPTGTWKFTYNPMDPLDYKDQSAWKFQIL
In short: as §1

ETV1 = ETV1 (Homo sapiens, UniProt P50549 1-477); settings: protein: recombinant; tags: N-terminal GST; dsDNA, one strand shown
Sequence of ETV1 (P50549 whole entry): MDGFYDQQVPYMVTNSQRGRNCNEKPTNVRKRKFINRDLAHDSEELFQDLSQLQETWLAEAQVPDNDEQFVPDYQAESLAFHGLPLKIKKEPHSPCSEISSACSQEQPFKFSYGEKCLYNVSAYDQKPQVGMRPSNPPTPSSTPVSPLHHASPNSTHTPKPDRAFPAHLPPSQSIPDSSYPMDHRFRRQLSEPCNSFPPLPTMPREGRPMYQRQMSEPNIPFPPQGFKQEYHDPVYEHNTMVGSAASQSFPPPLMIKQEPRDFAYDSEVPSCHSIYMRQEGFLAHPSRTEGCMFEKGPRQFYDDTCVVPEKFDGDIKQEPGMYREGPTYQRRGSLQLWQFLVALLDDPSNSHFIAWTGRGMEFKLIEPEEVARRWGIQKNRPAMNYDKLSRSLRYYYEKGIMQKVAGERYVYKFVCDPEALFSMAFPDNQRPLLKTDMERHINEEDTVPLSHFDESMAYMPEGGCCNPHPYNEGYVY
In short: as §1

| Sequence | binding signal (FEV) | binding signal (ETV5) | binding signal (HSF1) | binding signal (SPIC) | binding signal (ELF4) | binding signal (ELK4) | binding signal (ETV2) | binding signal (ELF3) | binding signal (CRX) | binding signal (ETV1) |
| --- | --- | --- | --- | --- | --- | --- | --- | --- | --- | --- |
| TGACCG | 1.66 fold enrichment (6-mer frequency, TF over GST control) | 1.33 fold enrichment (6-mer frequency, TF over GST control) | 1.17 fold enrichment (6-mer frequency, TF over GST control) | 1.68 fold enrichment (6-mer frequency, TF over GST control) | 1.47 fold enrichment (6-mer frequency, TF over GST control) | 1.4 fold enrichment (6-mer frequency, TF over GST control) | 1.52 fold enrichment (6-mer frequency, TF over GST control) | 1.66 fold enrichment (6-mer frequency, TF over GST control) | 1.1 fold enrichment (6-mer frequency, TF over GST control) | 1.56 fold enrichment (6-mer frequency, TF over GST control) |
| TCACGA | 1.05 fold enrichment (6-mer frequency, TF over GST control) | 1.09 fold enrichment (6-mer frequency, TF over GST control) | 1.37 fold enrichment (6-mer frequency, TF over GST control) | 1.1 fold enrichment (6-mer frequency, TF over GST control) | 1.27 fold enrichment (6-mer frequency, TF over GST control) | 1.19 fold enrichment (6-mer frequency, TF over GST control) | 1.12 fold enrichment (6-mer frequency, TF over GST control) | 1.17 fold enrichment (6-mer frequency, TF over GST control) | 1.1 fold enrichment (6-mer frequency, TF over GST control) | 1.13 fold enrichment (6-mer frequency, TF over GST control) |
| TATTAC | 1.16 fold enrichment (6-mer frequency, TF over GST control) | 1.28 fold enrichment (6-mer frequency, TF over GST control) | 1.33 fold enrichment (6-mer frequency, TF over GST control) | 1.24 fold enrichment (6-mer frequency, TF over GST control) | 1.2 fold enrichment (6-mer frequency, TF over GST control) | 1.31 fold enrichment (6-mer frequency, TF over GST control) | 1.27 fold enrichment (6-mer frequency, TF over GST control) | 1.16 fold enrichment (6-mer frequency, TF over GST control) | 1.79 fold enrichment (6-mer frequency, TF over GST control) | 1.27 fold enrichment (6-mer frequency, TF over GST control) |
| CTCGAC | 1.41 fold enrichment (6-mer frequency, TF over GST control) | 1.47 fold enrichment (6-mer frequency, TF over GST control) | 1.77 fold enrichment (6-mer frequency, TF over GST control) | 1.58 fold enrichment (6-mer frequency, TF over GST control) | 1.58 fold enrichment (6-mer frequency, TF over GST control) | 1.49 fold enrichment (6-mer frequency, TF over GST control) | 1.39 fold enrichment (6-mer frequency, TF over GST control) | 1.31 fold enrichment (6-mer frequency, TF over GST control) | 1.32 fold enrichment (6-mer frequency, TF over GST control) | 1.58 fold enrichment (6-mer frequency, TF over GST control) |
| AACATC | 1.63 fold enrichment (6-mer frequency, TF over GST control) | 1.51 fold enrichment (6-mer frequency, TF over GST control) | 1.3 fold enrichment (6-mer frequency, TF over GST control) | 1.44 fold enrichment (6-mer frequency, TF over GST control) | 1.41 fold enrichment (6-mer frequency, TF over GST control) | 1.41 fold enrichment (6-mer frequency, TF over GST control) | 1.45 fold enrichment (6-mer frequency, TF over GST control) | 1.5 fold enrichment (6-mer frequency, TF over GST control) | 1.12 fold enrichment (6-mer frequency, TF over GST control) | 1.43 fold enrichment (6-mer frequency, TF over GST control) |
| AATAGT | 1.19 fold enrichment (6-mer frequency, TF over GST control) | 1.27 fold enrichment (6-mer frequency, TF over GST control) | 1.21 fold enrichment (6-mer frequency, TF over GST control) | 1.28 fold enrichment (6-mer frequency, TF over GST control) | 1.18 fold enrichment (6-mer frequency, TF over GST control) | 1.46 fold enrichment (6-mer frequency, TF over GST control) | 1.17 fold enrichment (6-mer frequency, TF over GST control) | 1.26 fold enrichment (6-mer frequency, TF over GST control) | 1.19 fold enrichment (6-mer frequency, TF over GST control) | 1.17 fold enrichment (6-mer frequency, TF over GST control) |
| ATGACA | 1.22 fold enrichment (6-mer frequency, TF over GST control) | 1.29 fold enrichment (6-mer frequency, TF over GST control) | 1.09 fold enrichment (6-mer frequency, TF over GST control) | 1.14 fold enrichment (6-mer frequency, TF over GST control) | 1.32 fold enrichment (6-mer frequency, TF over GST control) | 1.19 fold enrichment (6-mer frequency, TF over GST control) | 1.19 fold enrichment (6-mer frequency, TF over GST control) | 1.33 fold enrichment (6-mer frequency, TF over GST control) | 1.09 fold enrichment (6-mer frequency, TF over GST control) | 1.28 fold enrichment (6-mer frequency, TF over GST control) |
